These results are taken from ChEMBL document CHEMBL4888484, “Replenishing the malaria drug discovery pipeline: Screening and hit evaluation of the MMV Hit Generation Library 1 (HGL1) against asexual blood stage Plasmodium falciparum ,using a nano luciferase reporter read-out” (2022).

Screen size: about 150,000 compounds; about 540 (0.36%) showed an effect of 50% or more. This is one part of a sample in which strong results are shown more often than they occur.

This test deals with Plasmodium falciparum. In words: Primary screen in NF54 nanoGlo assay, in single point, at 2uM, 72h; a lower Z score goes with more inhibition. The class given is functional, Erythrocyte. As to conditions: timepoint 72 hour.
In general, % Inhibition refers to the change of the read-out against control, counted positive when it falls. Turning to `CCN(Cc1noc(C2CCC2)n1)Cc1ccccc1C#N`, the “% Inhibition” value is on record as -1% and the Z score is on record as 0.12.
The matching figures for `CC1C(C(F)(F)F)OCCN1C(=O)NC1CCCC1Cc1ccccn1` (stereo not drawn): -4% and 0.71.
`O=C(NC1CC1C1CCCCC1)N1CCCN(C2CCOCC2)CC1` (stereo not drawn): the “% Inhibition” value worked out at -16% and the Z score is 1.42.
As for `O=C1CCCCN1CCC(=O)N1CCc2onc(-c3cccc4ccccc34)c2C1`, the “% Inhibition” value was -1% and the Z score worked out at 0.1.
With `O=C(c1cncc(N2CCOCC2)c1)N1CCn2c1nc1ccccc12`, the “% Inhibition” value came out at -9% and the Z score was 1.5.
On to `C[C@H](NC(=O)CNC(C)(C)C)c1ccc(F)cc1F`, for which the “% Inhibition” value is -4% and the Z score worked out at 0.48.
As for `COc1ccc(NS(=O)(=O)c2c(C)noc2C)cn1`, the “% Inhibition” value is 3% and the Z score worked out at -0.47.
Regarding `Oc1cc(OCc2ccccc2F)ccc1-c1[nH]ncc1-c1ccccc1`, the “% Inhibition” value is 52% and the Z score is -11.1.
Take `COc1ccc(CCc2nc(NC(=O)C(C)C)n[nH]2)cc1OC`: the “% Inhibition” value is 13% and the Z score is on record as -1.63.
The matching figures for `CC(C)(C)OC(=O)NC1CCCC1Nc1cnn(-c2ccccn2)c1` (stereo not drawn): -13% and 1.28.
The matching figures for `CC1CN(C(=O)Cc2csc(-c3cccnc3)n2)CC(C)O1` (stereo not drawn): -15% and 2.
Consider `CN(C)c1noc(CN2CCc3c(F)cc(F)cc3C2)n1`, for which the “% Inhibition” value was 10% and the Z score is on record as -0.88.
On to `COc1ccc(Nc2nc(COC(=O)Cn3cnc4c3c(=O)n(C)c(=O)n4C)cs2)cc1`, for which the “% Inhibition” value is reported as -6% and the Z score is 0.88.
As for `CCn1cnnc1NC(=O)c1cc(C)sn1`, the “% Inhibition” value is 1% and the Z score stood at -0.12.
For `Cc1ccc(NC(=O)c2c(C)nc3sc(C(=O)NCc4ccccc4)c(N)c3c2-c2cccs2)c(C)c1`, the “% Inhibition” value turned out to be 61% and the Z score was -9.57.
For the compound `CCN1C(=O)c2ccccc2N2C(=O)CC[C@@]12C(=O)Nc1cccc(OC)c1`, the “% Inhibition” value is 92% and the Z score is -11.06.
For `Cc1ccccc1Cc1c(C)[nH]c2[nH]n(-c3ccccc3)c(=O)c2c1=O` the same measures were 10% and -1.18.
Regarding `CN(Cc1ncc(-c2ccccc2)o1)c1ccccc1`, the “% Inhibition” value is reported as -6% and the Z score is reported as 0.5.
With `O=C(NC1CCCCC1)c1nn(-c2ccc(F)cc2)c2ccccc2c1=O`, the “% Inhibition” value was found to be -15% and the Z score is 2.13.
For the compound `CC(=O)c1cccc(NC(=O)N2CCCCCCC2)c1`, the “% Inhibition” value is given as 2% and the Z score is reported as -0.33.
On to `CCN1CCN(c2cccc(NC(=O)c3cc(F)cc4c(=O)c5cc(F)ccc5[nH]c34)c2)CC1`, for which the “% Inhibition” value amounted to 95% and the Z score is given as -17.54.
The matching figures for `CNC(=O)[C@H]1CCN(c2ncc(F)c(OC)n2)C1`: -10% and 1.93.
The matching figures for `Cc1ccc2[nH]c3c(c2c1)C[C@@H](N1C(=O)CN(CC(C)C)C1=O)CC3`: -3% and 0.39.
For `COc1ccc(S(=O)(=O)N2CCOC[C@H](Oc3ccccc3)C2)cc1`, the “% Inhibition” value was 31% and the Z score is listed as -3.47.
Consider `Cc1ccc(F)c(NS(=O)(=O)c2cc(-c3ccn[nH]3)oc2C)c1`, for which the “% Inhibition” value is on record as 2% and the Z score was -0.25.
`CCN(Cc1csc(C)n1)C[C@H]1CCCCO1`: the “% Inhibition” value is on record as 2% and the Z score was determined as -0.27.
Consider `O=C(O)[C@H]1CCCN(c2nc(-c3ccsc3)nc3ccccc23)C1`, for which the “% Inhibition” value is recorded as -12% and the Z score worked out at 2.15.
Regarding `CC(C)(C)OC(=O)NC1CC(NCC(O)c2ccco2)C12CCC2` (stereo not drawn), the “% Inhibition” value is recorded as 0% and the Z score is 0.02.
Regarding `CCOc1ccccc1C(=O)N1CCC[C@](c2nnnn2CCC(C)C)(N(C)C)C1`, the “% Inhibition” value was -2% and the Z score was found to be 0.29.
The matching figures for `O=C(NCCc1ccccc1)NC1CCCC1`: -11% and 2.11.
`Cc1ccc(CNC(=O)CCNc2c(-c3cccc(F)c3)nc3cnccn23)o1`: the “% Inhibition” value worked out at -18% and the Z score came to 2.57.
Regarding `COc1ccccc1-c1nnc2c3ccc(Cl)cc3nc(N3CCN(C(=O)c4ccc(C)cc4)CC3)n12`, the “% Inhibition” value is recorded as -13% and the Z score is reported as 1.38.
`CC(=O)Nc1ccc(C)cc1S(=O)(=O)N1CC=C(c2c(C)n(Cc3ccc(Cl)cc3)c3ccccc23)CC1`: the “% Inhibition” value was -14% and the Z score was 1.87.
As to `Cc1c(C2=NO[C@H]3C(=O)N(c4ccc(Cl)cc4)C(=O)[C@@H]23)cnn1C`, the “% Inhibition” value is reported as -7% and the Z score was 1.
For `Fc1cc(Cl)ccc1OC[C@@H]1CCCN2CCCC[C@H]12` the same measures were 17% and -2.29.
Regarding `Cn1cccc(C(=O)N2CCC(c3nnc(C(F)(F)F)o3)CC2)c1=O`, the “% Inhibition” value is reported as -12% and the Z score was determined as 1.33.
Regarding `CCn1cc(C(=O)O)c(=O)c2cc(F)c(N3CCN(S(=O)(=O)c4ccccc4)CC3)cc21`, the “% Inhibition” value is 34% and the Z score is 0.66.
Take `COc1ccc(-c2cc3n(n2)C[C@@](C)(C(=O)NCc2ccccc2)N(Cc2ccc4c(c2)OCO4)C3=O)cc1`: the “% Inhibition” value was determined as 52% and the Z score is -8.23.
For `COC(=O)c1ccc(C)c(OCc2cn3ccccc3c2C#N)c1`, the “% Inhibition” value is -17% and the Z score was 2.14.
The matching figures for `CCOc1ccc([C@@]2(O)CN3CCCCCC3=[N+]2c2ccc(C)cc2)cc1`: 1% and -0.19.
As for `O=C(CCN1C(=O)CCC1=O)Nc1cccc(S(=O)(=O)N2CCCCC2)c1`, the “% Inhibition” value is -4% and the Z score worked out at 0.89.
In the case of `CCN1CCCCc2cc(C(=O)N[C@H]3CCS(=O)(=O)C3)sc21`, the “% Inhibition” value is reported as -2% and the Z score is 0.2.
The matching figures for `CC(NCc1ccc(Br)c2cccnc12)C1CCOC1` (stereo not drawn): -5% and 0.52.
With `O=C(c1ccccc1)c1ccc(O)c(CN2CCCN(c3ccc(C(F)(F)F)cn3)CC2)c1O`, the “% Inhibition” value is 84% and the Z score is reported as -8.75.
